# Some of the results follow. A number with no mark means an inactive call. Calls of active or inactive are those of the source. Rule as the data show it: active = activation above about 18%; inactive = the rest.
# Molecular target: Mu-type opioid receptor (Homo sapiens) + Delta-type opioid receptor (Homo sapiens) (UniProt P35372+P41143)
# Experiment: OPRM1-OPRD1 heterodimer formation agonism – cell-based, luminescence, confirmation (AID 504904);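 also: 0% = vehicle-treated cells and 100% = reference agonist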
# Details: cells, MOR-DOR heterodimerization, luminescence complementation; at 9.3 µM; hits give high values
# Chain of Mu-type opioid receptor (Homo sapiens) + Delta-type opioid receptor (Homo sapiens) (P35372 whole entry, looked up): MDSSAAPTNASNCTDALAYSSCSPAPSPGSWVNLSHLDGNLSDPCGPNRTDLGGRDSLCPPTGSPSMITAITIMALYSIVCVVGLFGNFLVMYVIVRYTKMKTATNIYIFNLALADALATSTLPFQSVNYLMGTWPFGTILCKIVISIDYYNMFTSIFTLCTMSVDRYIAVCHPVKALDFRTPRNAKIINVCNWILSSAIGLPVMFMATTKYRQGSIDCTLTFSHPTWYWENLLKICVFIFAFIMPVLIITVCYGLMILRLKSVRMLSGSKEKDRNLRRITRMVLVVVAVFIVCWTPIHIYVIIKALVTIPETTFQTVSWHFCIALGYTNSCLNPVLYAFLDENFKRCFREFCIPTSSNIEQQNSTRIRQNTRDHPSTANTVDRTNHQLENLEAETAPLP
# Chain of Mu-type opioid receptor (Homo sapiens) + Delta-type opioid receptor (Homo sapiens) (P41143 whole entry, looked up): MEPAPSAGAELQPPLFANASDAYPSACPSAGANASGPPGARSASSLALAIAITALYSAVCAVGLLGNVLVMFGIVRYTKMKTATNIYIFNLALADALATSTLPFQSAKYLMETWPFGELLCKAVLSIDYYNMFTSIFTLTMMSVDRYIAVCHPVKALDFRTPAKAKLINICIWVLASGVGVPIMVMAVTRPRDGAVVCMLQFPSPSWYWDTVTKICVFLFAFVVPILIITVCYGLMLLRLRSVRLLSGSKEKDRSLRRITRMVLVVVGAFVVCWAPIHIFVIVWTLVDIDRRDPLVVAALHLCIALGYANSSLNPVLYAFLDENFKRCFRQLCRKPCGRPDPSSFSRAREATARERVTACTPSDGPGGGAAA
row,Structure (SMILES),activation
1,CCC1(C)CC(CCNCc2ccc(N(C)C)cc2)(c2ccc(F)cc2)CCO1 (centres undefined),137% (active)
2,CCOC(=O)C1(CCc2ccccc2)CCN(Cc2ccco2)CC1,41.4% (active)
3,COC1C(O)C(C)OC(OC2CCC3(C=O)C(CCC4C3CCC3(C)C(C5=CC(=O)OC5)CCC43O)C2)C1O (centres undefined),51.8% (active)
4,C[C@]12CC[C@H](O)C[C@H]1CC[C@@H]1C2CC[C@]2(C)[C@@H](C3=CC(=O)OC3)[C@@H](O)C[C@]12O (some centres undefined),-3.86%

# — PubChem BioAssay AID504904 (The Scripps Research Institute Molecular Screening Center, 2011)
